Data as given in PubChem BioAssay AID1159580 (chemical genetic matrix, 2015).
In all, about 5,500 compounds went through this assay and about 2,000 (36%) were called active. Not shown: some 18% with an inconclusive outcome. No stated cut-off is given here; in the data, active means normalized growth mostly below about 0.91 (no sharp cut-off); inconclusive means no clear call, values can overlap the other calls; inactive means mostly above about 0.92. This is one part of the list.

Experiment: chemical genetic growth profiling, strain panel (AID 1159580);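 further: tested at 20 µM; growth read once vehicle control cultures reached saturation at 30 °C; 1 = growth at the plate median or of vehicle wells; lower values mean less growth of the strain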
Details: growth OD
[1] = S. cerevisiae deletion strains, locus YAL013W, strain DEP1, hits give low values
[2] = S. cerevisiae deletion strains, locus YBR229C, strain ROT2, hits give low values
[3] = S. cerevisiae deletion strains, locus YDL101C, strain DUN1, hits give low values
[4] = S. cerevisiae deletion strains, locus YDR150W, strain NUM1, hits give low values
[5] = S. cerevisiae deletion strains, locus YEL061C, strain CIN8, hits give low values
[6] = S. cerevisiae deletion strains, locus YGR078C, strain PAC10, hits give low values
[7] = S. cerevisiae deletion strains, locus YHR030C, strain SLT2, hits give low values
[8] = S. cerevisiae deletion strains, locus YJR043C, strain POL32, hits give low values
[9] = S. cerevisiae deletion strains, locus YJR075W, strain HOC1, hits give low values
[10] = S. cerevisiae deletion strains, locus YKL190W, strain CNB1, hits give low values
[11] = S. cerevisiae deletion strains, locus YLR039C, strain RIC1, hits give low values
[12] = S. cerevisiae deletion strains, locus YLR262C, strain YPT6, hits give low values
[13] = S. cerevisiae deletion strains, locus YMR263W, strain SAP30, hits give low values
[14] = S. cerevisiae deletion strains, locus YMR307W, strain GAS1, hits give low values
[15] = S. cerevisiae deletion strains, locus YNL153C, strain GIM3, hits give low values
[16] = S. cerevisiae deletion strains, locus YNL322C, strain KRE1, hits give low values
[17] = S. cerevisiae deletion strains, locus YPL055C, strain LGE1, hits give low values
[18] = S. cerevisiae deletion strains, locus YPL241C, strain CIN2, hits give low values

Measured: normalized growth

O=C(O)CCS(=O)(=O)/C=C/c1ccccc1
inactive: [1] 0.995 | [2] 0.989 | S. cerevisiae deletion strains, locus YCL061C, strain MRC1, hits give low values 1 | [3] 1.04 | [4] 0.984 | [5] 1 | [6] 1.02 | [7] 0.996 | S. cerevisiae deletion strains, locus YHR087W, strain rtc3, hits give low values 1.01 | S. cerevisiae deletion strains, locus YJL187C, strain SWE1, hits give low values 0.992 | [8] 0.989 | [9] 1 | [10] 0.979 | [11] 0.989 | S. cerevisiae deletion strains, locus YLR058C, strain SHM2 (second series), hits give low values 0.982 | S. cerevisiae deletion strains, locus YLR085C, strain ARP6, hits give low values 0.988 | [12] 1 | S. cerevisiae deletion strains, locus YML094W, strain GIM5, hits give low values 1.11 | S. cerevisiae deletion strains, locus YMR219W, strain ESC1, hits give low values 0.991 | [13] 0.955 | [14] 0.951 | [15] 1.01 | S. cerevisiae deletion strains, locus YNL298W, strain CLA4 (second series), hits give low values 0.997 | [16] 0.992 | S. cerevisiae deletion strains, locus YNR030W, strain Alg12, hits give low values 1.03 | [17] 1.02 | [18] 1.12 | S. cerevisiae deletion strains, locus YPR135W, strain CTF4, hits give low values 1.08

COc1ccc(/C=C/c2cc(O)cc(O[C@@H]3O[C@H](CO)[C@@H](O)[C@H](O)[C@H]3O)c2)cc1O
inactive: [1] 1 | S. cerevisiae deletion strains, locus YBR021W, strain FUR4, hits give low values 0.999 | [2] 1.01 | S. cerevisiae deletion strains, locus YCL029C, strain bik1, hits give low values 1.02 | S. cerevisiae deletion strains, locus YDL035C, strain GPR1, hits give low values 1.02 | S. cerevisiae deletion strains, locus YDL074C, strain BRE1, hits give low values 1.01 | [3] 1.02 | S. cerevisiae deletion strains, locus YDL134C, strain PPH21, hits give low values 1.01 | S. cerevisiae deletion strains, locus YDL185W, strain tfp1, hits give low values 1.02 | S. cerevisiae deletion strains, locus YDL192W, strain arf1, hits give low values 1.02 | S. cerevisiae deletion strains, locus YDR101C, strain arx1, hits give low values 1.01 | [4] 1.01 | S. cerevisiae deletion strains, locus YDR162C, strain NBP2, hits give low values 1.02 | S. cerevisiae deletion strains, locus YDR318W, strain mcm21, hits give low values 1.03 | S. cerevisiae deletion strains, locus YDR388W, hits give low values 1.01 | S. cerevisiae deletion strains, locus YDR502C, strain sam2, hits give low values 1.02 | [5] 1 | S. cerevisiae deletion strains, locus YER110C, hits give low values 1.03 | S. cerevisiae deletion strains, locus YER155C, strain BEM2, hits give low values 0.995 | S. cerevisiae deletion strains, locus YER167W, strain BCK2, hits give low values 1.03 | S. cerevisiae deletion strains, locus YGL078C, strain dbp3, hits give low values 1.02 | S. cerevisiae deletion strains, locus YGL086W, strain mad1, hits give low values 1.03 | S. cerevisiae deletion strains, locus YGL248W, strain PDE1, hits give low values 1.01 | [6] 1.03 | S. cerevisiae deletion strains, locus YGR135W, strain pre9, hits give low values 1.01 | S. cerevisiae deletion strains, locus YGR229C, strain SMI1, hits give low values 0.988 | S. cerevisiae deletion strains, locus YGR252W, strain gcn5, hits give low values 1.06 | [7] 1 | S. cerevisiae deletion strains, locus YHR079C, strain IRE1 (second series), hits give low values 1.02 | S. cerevisiae deletion strains, locus YHR094C, strain hxt1, hits give low values 1.02 | S. cerevisiae deletion strains, locus YHR129C, strain ARP1, hits give low values 1.01 | S. cerevisiae deletion strains, locus YHR200W, strain rpn10, hits give low values 1.03 | S. cerevisiae deletion strains, locus YIL066C, strain RNR3, hits give low values 1.02 | S. cerevisiae deletion strains, locus YIL073C, strain SPO22, hits give low values 1.06 | S. cerevisiae deletion strains, locus YIL125W, strain kgd1, hits give low values 0.999 | S. cerevisiae deletion strains, locus YIR030C, strain dcg1, hits give low values 1.01 | S. cerevisiae deletion strains, locus YJL095W, strain BCK1, hits give low values 1.01 | S. cerevisiae deletion strains, locus YJL134W, strain LCB3, hits give low values 1.01 | S. cerevisiae deletion strains, locus YJL168C, strain set2, hits give low values 1.01 | S. cerevisiae deletion strains, locus YJL187C, strain SWE1 (second series), hits give low values 1.01 | [8] 1.01 | [9] 0.973 | S. cerevisiae deletion strains, locus YKL009W, strain mrt4, hits give low values 1.03 | S. cerevisiae deletion strains, locus YKL068W, hits give low values 1.02 | S. cerevisiae deletion strains, locus YKL085W, strain MDH1 (second series), hits give low values 1.04 | S. cerevisiae deletion strains, locus YKL085W, strain MDH1, hits give low values 1.04 | [10] 1 | S. cerevisiae deletion strains, locus YKR001C, strain vps1, hits give low values 1.03 | [11] 1.04 | S. cerevisiae deletion strains, locus YLR058C, strain SHM2, hits give low values 1.01 | S. cerevisiae deletion strains, locus YLR102C, strain apc9, hits give low values 1.02 | [12] 1.05 | S. cerevisiae deletion strains, locus YLR268W, strain sec22, hits give low values 1.02 | S. cerevisiae deletion strains, locus YLR330W, strain CHS5, hits give low values 1.01 | S. cerevisiae deletion strains, locus YLR342W, strain FKS1 (second series), hits give low values 1.05 | S. cerevisiae deletion strains, locus YLR371W, strain rom2, hits give low values 1.01 | S. cerevisiae deletion strains, locus YLR418C, strain cdc73, hits give low values 0.987 | S. cerevisiae deletion strains, locus YML016C, strain PPZ1, hits give low values 1.02 | S. cerevisiae deletion strains, locus YML032C, strain rad52, hits give low values 1.01 | S. cerevisiae deletion strains, locus YML124C, strain tub3, hits give low values 1.01 | S. cerevisiae deletion strains, locus YMR078C, strain ctf18, hits give low values 1.02 | S. cerevisiae deletion strains, locus YMR223W, strain ubp8, hits give low values 1.03 | [13] 1.02 | [14] 1.04 | S. cerevisiae deletion strains, locus YNL067W, strain RPL9B, hits give low values 1.01 | S. cerevisiae deletion strains, locus YNL128W, strain TEP1, hits give low values 1.02 | [15] 1.02 | S. cerevisiae deletion strains, locus YNL233W, strain BNI4, hits give low values 1.01 | S. cerevisiae deletion strains, locus YNL250W, strain rad50, hits give low values 1.03 | S. cerevisiae deletion strains, locus YNL271C, strain bni1, hits give low values 1.03 | S. cerevisiae deletion strains, locus YNL298W, strain CLA4, hits give low values 1.03 | S. cerevisiae deletion strains, locus YNL307C, strain MCK1, hits give low values 1.03 | [16] 1.01 | S. cerevisiae deletion strains, locus YNR052C, strain pop2, hits give low values 1.01 | S. cerevisiae deletion strains, locus YOL006C, strain TOP1, hits give low values 1.08 | S. cerevisiae deletion strains, locus YOL012C, strain htz1 0.868 | S. cerevisiae deletion strains, locus YOL147C, strain pex11, hits give low values 1.01 | S. cerevisiae deletion strains, locus YOR061W, strain CKA2, hits give low values 1.02 | S. cerevisiae deletion strains, locus YOR069W, strain VPS5, hits give low values 1 | S. cerevisiae deletion strains, locus YOR136W, strain idh2, hits give low values 1.02 | S. cerevisiae deletion strains, locus YOR144C, strain elg1, hits give low values 1.01 | S. cerevisiae deletion strains, locus YOR184W, strain ser1, hits give low values 1.05 | S. cerevisiae deletion strains, locus YOR316C, strain cot1, hits give low values 1.02 | [17] 1.03 | [18] 1.01 | S. cerevisiae deletion strains, locus YPR119W, strain clb2, hits give low values 1.01 | S. cerevisiae deletion strains, locus YPR141C, strain kar3, hits give low values 1.03 | S. cerevisiae deletion strains, locus YPR163C, strain tif3, hits give low values 1.03 | S. cerevisiae deletion strains, locus YPR167C, strain met16, hits give low values 1.02 | S. cerevisiae deletion strains, strain wtn01, hits give low values 0.994 | S. cerevisiae strains, strain wild type, hits give low values 1.01
